# Compounds with a hit are over-represented: about 3.6% of the library has one in this group of screens.
# Rango-impB inh: qHTS Assay for Inhibitors of Rango (Ran-regulated importin-beta cargo) - Importin beta complex formation. Rango CFP/YFP FRET sensor + importin beta, 45 min. 340,000 compounds, 0.031% hits. Potency, µM (series often up to 92.2 µM), inactives show top-dose inhibition of complex formation; calls by dose curve;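 further: potency means the concentration at half of the fitted maximal effect; 0% = DMSO wells and 100% = buffer wells lacking importin beta; nearly all actives have a fitted effect of over 15% in size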
#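 FRET biosensor Rango (snurportin 1 IBB between N-terminal EYFP and C-terminal Cerulean), 50 nM in PBS/1 mM DTT/0.02% Tween-20/0.1% BSA, preincubated 5 min RT with compound; 0.125 microM importin beta added, 45 min RT, CFP/YFP FRET ratio read.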
# Rango release inh: qHTS Assay for Inhibitors of RanGTP induced Rango (Ran-regulated importin-beta cargo) - Importin beta complex dissociation; Biochemical FRET Rango-importin beta, RanGTP-induced dissociation; Potency, µM (series often up to 46.1 µM), for inactives: top-dose activity change, negative = inhibition; 340,000 compounds, 0.071% hits; calls by dose curve; further: potency means the concentration at half of the fitted maximal effect; % of control where 0% means no effect; nearly all actives have a fitted effect of over 45% in size
#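 Recombinant Rango FRET biosensor (EYFP–snurportin 1 IBB–cerulean CFP10) at 0.1 uM premixed with 0.25 uM importin beta in PBS, 1 mM DTT, 0.02% Tween-20, 0.1% BSA. Compound added 5 min; RanGTP-RCC1 (0.6 uM Ran, 2 mM GTP, 0.2 uM RCC1) then triggers release, read at 45 min.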
# PLK1 PBD block: qHTS for Inhibitors of PLK1-PDB (polo-like kinase 1 - polo-box domain): Primary Screen; Serine/threonine-protein kinase PLK1 (Homo sapiens), P53350; Plk1 PBD binding of FITC phosphopeptide, fluorescence polarization; Potency, µM, inactives show max response, negative = inhibition, actives largely listed as inhibitors; 360,000 compounds, 2.8% hits; AID 720504, 2013; further: potency means the concentration at half of the fitted maximal effect; series mostly up to about 57 µM; on the % scale 0 is the no-effect control and ±100 the full control effect; nearly all actives have a fitted effect of over 65% in size
# PI5P4K alpha inh: qHTS for Inhibitors of phosphatidylinositol 5-phosphate 4-kinase (PI5P4K); PI5P4Kalpha enzyme, ADP-Glo luminescence, 60 min; stronger effect = lower value; Phosphatidylinositol 5-phosphate 4-kinase type-2 alpha (Homo sapiens), P48426; 330,000 compounds, 1.2% hits; max response, %; AID 652105, 2013; active means max response of -50% or lower; inconclusive means between -30% and -50%; inactive means -30% or higher; further: value at the top dose of about 77 µM; on the % scale 0 is the no-effect control and ±100 the full control effect
#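 Single end-point luminescence (ADP-Glo) quantified ADP from PI5P4Kalpha turnover; ATP 5 microM final, 1 h at RT, 0.1% CHAPS and 0.28 mM EGTA in HEPES pH 7.4.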
# KAT2A inh: qHTS Assay for Inhibitors of GCN5L2; Potency, µM (highest dose often 58.9 µM), without a hit: at the top dose activity change, negative = inhibition, actives largely listed as inhibitors; 390,000 compounds, 0.21% hits; Histone acetyltransferase KAT2A (Homo sapiens), Q92830; AID 504327, 2011; GCN5L2 HAT assay, ThioGlo1 CoA-SH fluorescence; further: potency means the concentration at half of the fitted maximal effect; on the % scale 0 is the no-effect control and ±100 the full control effect
# Target sequence (Q92830 whole entry, looked up): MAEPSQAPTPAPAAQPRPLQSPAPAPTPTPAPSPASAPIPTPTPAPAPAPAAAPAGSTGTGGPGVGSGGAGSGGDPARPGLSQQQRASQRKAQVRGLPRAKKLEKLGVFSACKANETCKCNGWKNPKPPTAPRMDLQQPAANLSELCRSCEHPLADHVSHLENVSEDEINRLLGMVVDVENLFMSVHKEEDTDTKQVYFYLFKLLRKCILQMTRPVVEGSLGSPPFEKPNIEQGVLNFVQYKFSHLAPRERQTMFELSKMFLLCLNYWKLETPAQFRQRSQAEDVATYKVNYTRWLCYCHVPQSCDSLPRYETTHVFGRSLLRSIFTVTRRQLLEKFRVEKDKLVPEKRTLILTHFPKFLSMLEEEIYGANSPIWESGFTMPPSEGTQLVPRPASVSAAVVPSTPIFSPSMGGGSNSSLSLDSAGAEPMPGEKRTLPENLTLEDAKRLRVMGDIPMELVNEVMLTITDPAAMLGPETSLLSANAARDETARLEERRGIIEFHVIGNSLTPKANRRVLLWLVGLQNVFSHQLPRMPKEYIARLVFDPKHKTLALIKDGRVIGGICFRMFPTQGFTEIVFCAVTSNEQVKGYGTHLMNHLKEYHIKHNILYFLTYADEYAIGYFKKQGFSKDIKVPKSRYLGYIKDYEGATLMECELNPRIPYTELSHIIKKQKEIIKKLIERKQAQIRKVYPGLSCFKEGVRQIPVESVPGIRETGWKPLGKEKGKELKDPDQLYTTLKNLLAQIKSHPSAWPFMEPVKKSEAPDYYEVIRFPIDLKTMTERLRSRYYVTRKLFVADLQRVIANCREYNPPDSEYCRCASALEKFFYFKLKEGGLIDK
#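 Preincubate 20nM GCN5L2 with compound 15 min, RT → add 50uM ThioGlo1 + 75uM H3(1-25) + 70uM acetyl-CoA → read fluorescence 0 and 20 min. Primary qHTS; fluorescent artifacts likely.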
# VDR inh: Inhibitors of the vitamin D receptor (VDR): qHTS | AID 504847, 2011 | Potency, µM, for inactives: max response, negative = inhibition, usual class: inhibitors | VDR-SRC2-3 peptide fluorescence polarization, 2 h | 400,000 compounds, 0.93% hits; further: potency means the concentration at half of the fitted maximal effect; on the % scale 0 is the no-effect control and ±100 the full control effect
#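 Signal is fluorescence polarization, reporting how far test compounds block the interaction of VDR with the SRC2-3 coregulator peptide after a 2 h room-temperature incubation.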
# * hit, by the source's call; ? = inconclusive; nt = no result given. Unless noted, the call rests on the fitted dose curve; in most records, active means well fitted curve in the direction sought with a large enough effect; inconclusive means small, poorly fitted or top-dose-only effect, or another doubt; inactive means no such curve, though single readings can be large; an effect the other way counts as inactive or inconclusive.
SMILES,Rango-impB inh,Rango release inh,PLK1 PBD block,PI5P4K alpha inh,KAT2A inh,VDR inh
COc1ccc(NC(=O)C2CCN(C(=O)[C@@H]3Cc4ccccc4CN3)CC2)cc1,3%,-23%,-4%,-2,-1%,-11%
Cc1c(Cl)ccc2c(C(=O)O)cc(-c3ccccc3)nc12,5%,14%,24µM*,3,-16%,-18%
CCCn1c(CCC(=O)O)ccc1-c1ccccc1,1%,-24%,12µM*,?,-4%,?
NS(=O)(=O)c1ccc(NC(=O)/C=C/c2ccco2)cc1,0%,1%,?,-63*,-4%,-11%
CC[C@H](C)[C@H](NC(=O)[C@H](Cc1ccc(O)cc1)NC(=O)[C@@H]1CCCN1C(=O)[C@H](CCCCN)NC(=O)[C@@H](N)CCCCN)C(=O)N[C@@H](CC(C)C)C(=O)O,nt,nt,nt,nt,-6%,-9%
CCc1ccc(NC(=O)Cn2nc(C(F)(F)F)c3c2CCC3)cc1,4%,-4%,0%,4,34%,-9%
Cn1nnnc1SCC(=O)c1ccc(Br)s1,0%,2%,?,-8,17%,?
COc1ccc(/C=N/N2CCOCC2)cc1O,-1%,-7%,-1%,-6,-1%,0%
O=C(Nc1cc(F)ccc1F)C1COc2ccccc2C1 (stereo not drawn),nt,nt,nt,nt,-5%,14%
CCOC(=O)c1ccccc1NC(=O)Cn1nnc2sc3c(c2c1=O)CCCC3,nt,nt,nt,nt,-14%,6%
S=c1[nH]nc(-c2ccccc2)o1,1%,4%,30µM*,?,14%,-9%
CCCNC(=O)c1ccc(N2CCC3(CC2)CC(c2ccccc2)=NO3)c(NC(=O)c2cccc(OC)c2)c1,-2%,9%,27µM*,-4,-8%,-25%
CCNC(=S)Nc1ccc(OCC)cc1,0%,-10%,-16%,-5,4%,-11%
O=[N+]([O-])c1ccc2c(c1N1CCCCC1)=NC1(CCCCC1)[N+]=2[O-],-1%,3%,21µM*,-53*,-5%,-9%
COc1ccc(CC(=S)NCCc2ccccc2)cc1,0%,-3%,7.5µM*,-20,-29%,?
O=c1oc(/C=C/c2ccc([N+](=O)[O-])s2)nc2ccccc12,?,9.2µM*,-18%,0,-12%,-7%
CC(=O)Nc1ccc(NC2=CC(=O)c3ccccc3C2=O)cc1,0%,20%,-8%,-3,17%,6%
N=C1SC(c2ccccc2)C(=O)N1c1ncc(Cc2ccccc2)s1 (stereo not drawn),1%,1%,-20%,-56*,-5%,-22%
Cc1ccc(NC(=O)CCS(=O)(=O)c2ccc3nc(C)sc3c2)cc1,-5%,-9%,27µM*,-1,-1%,-10%
CCc1ccccc1NC1=NCC(=O)N1C1CCCC1,-1%,18%,30µM*,-7,16%,-27%
C/C=C\C=C/C(=O)Nc1cccc(C2=NOC3(C2)C[C@@H](C(N)=O)N(C(=O)c2ccccc2)C3)c1 (stereo partly drawn),nt,nt,nt,nt,-2%,nt
CCOC(=O)c1ccc(NC(=O)CSc2cc(-c3ccccc3)nc(C)n2)cc1,nt,nt,nt,nt,-7%,-2%
COC(=O)c1cnn2c(C)c(Cc3c(C)cc(C)cc3C)c(C)nc12,nt,nt,nt,nt,-4%,9%
Cc1cccc(N2CCN(C(=O)Cn3nc(Cc4cccnc4)c4ccccc4c3=O)CC2)c1C,nt,nt,nt,nt,-3%,3%
COc1ccc(OC)c(C2=NS(=O)(=O)N(C)C(C(=O)NCc3cccs3)=C2)c1,?,?,27µM*,-13,-5%,?
SMILES,Rango-impB inh,Rango release inh,PLK1 PBD block,PI5P4K alpha inh,KAT2A inh,VDR inh
Cc1ccc(N2C(=O)CS(=O)C(c3ccccc3)C2=O)cc1C (stereo not drawn),-1%,-5%,1.5µM*,-26,20%,?
CCOC(=O)c1cc(-c2ccc(/C=C3/C(=O)NC(=O)C(C#N)=C3C)o2)ccc1Cl,?,-13%,3.4µM*,nt,?,?
COc1cccc(C2C(C(=O)OC(C)C)=C(C)N=c3s/c(=C\c4ccc(C(=O)O)cc4)c(=O)n32)c1 (stereo not drawn),0%,32%,?,-14,-19%,89µM*
N#CC(Sc1ccccn1)c1ccc(Cl)cc1 (stereo not drawn),0%,9%,7.5µM*,8,-8%,?
CCOC(=O)c1ccc(NC(=O)CN2C(=O)c3cccnc3Sc3ccccc32)cc1,nt,nt,nt,nt,-8%,14%
COC(=O)c1sccc1NC(=O)c1cccc(Cl)c1,0%,10%,5%,6,nt,-13%
Fc1ccccc1-n1cc(-c2ccccc2)[nH]c1=S,-5%,7%,-11%,1,-5%,-12%
COc1cc(/C=C(\C#N)c2nc3ccc(C)cc3[nH]2)cc([N+](=O)[O-])c1O,?,-2%,?,-88*,17%,?
CC(=O)c1ccc(OCCCC(=O)n2nnc3ccccc32)cc1,0%,1%,21µM*,-1,-3%,?
Cc1ccccc1Nc1nnc(-c2ccc(C)c(S(=O)(=O)NCC3CCCO3)c2)c2ccccc12 (stereo not drawn),nt,nt,nt,nt,-3%,-4%
CC(=O)c1ccc(N=Nc2ccc(N(C)C)cc2)cc1,-2%,5%,-20%,3,-5%,14%
CCCCn1c(=O)[nH]c2nc3cc(N)ccc3nc2c1=O,?,?,4.7µM*,-66*,-19%,?
O=C(O)c1c(F)c(F)c(F)c(F)c1-c1ccc(Cl)cc1,0%,-11%,-5%,nt,-1%,1%
Cc1cnc(C(=O)OCC(=O)c2csc(N3CCCCC3)n2)cn1,?,?,-14%,-60*,-18%,-9%
COc1ccccc1-c1coc2cc(O)ccc2c1=O,nt,nt,nt,nt,25µM*,-1%
C/C=C\C=C\C(=O)N1CC2(CC(c3cccc(NC(=O)COc4ccc(Cl)cc4)c3)=NO2)C[C@H]1C(N)=O (stereo partly drawn),-5%,14%,-11%,-81*,1%,89µM*
COc1cc(OC)c(-n2cc(-c3ccc(OC)c(OC)c3)[nH]c2=S)cc1Cl,-4%,-17%,30µM*,-9,-5%,-7%
N#Cc1c(-c2cccnc2)c2c([nH]c1=S)CCCC2,-1%,4%,12µM*,-95*,-12%,-24%
CCCn1c(CCC(=O)Nc2cc(Cl)c(OC)cc2OC)nc2cccnc21,nt,nt,nt,nt,3%,-20%

# Bioassay records (PubChem BioAssay)
